The results in this text go back to PMC5540273 (PLoS ONE, 2017).
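Note: KINOMEscan kinase panel screen.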

The first assay relates to CAMK1. The following applies: concentration: 1 μM, replicates: in singlicate; n = 1.
For the compound `COc1cc2ncn(-c3cc(OCCCc4ccccc4)c(C(N)=O)s3)c2cc1OC` [GSK205189], the “%Inh” value came out at 14%.

As for `O=C1NC(=O)C(c2ccccc2)=C1Nc1cccc(O)c1` [SB-390534], the “%Inh” value was 0%.

For `CN1C(=O)C(Nc2ccccc2)=C(c2ccccc2)C1=O` [SB-300079], the “%Inh” value is given as 0%. Consider `COc1ccc(-n2cnc3c(N)ncnc32)cc1` [SKF-97236], for which the “%Inh” value was 5%. On the same count and under the same terms, the result for `COc1ccc(Nc2nccc(N3CCC(NS(=O)(=O)c4ccc(NC(C)=O)cc4)C3)n2)cc1` (stereo not shown) [GSK1379729] reads 18%; that for `Nc1ncnc2c1ncn2-c1cccc2ccccc12` [SKF-97184], 20%. The same measure, in the same setting: the result for `Nc1nc(-c2ccccc2F)c(-c2ccnc3ccccc23)s1` [GW560459] reads 6%. Still for that read-out and setting: the value for `CCc1nc(-c2cccc(C)c2)c(-c2ccncc2)s1` was 8%; that for `CCS(=O)c1ccc(-c2coc3ccc(-c4nnc(C)o4)cc23)cc1` (stereo not shown) was 20%. On to `O=c1cc(N2CCOCC2)nc2n(Cc3ccc(F)c(Cl)c3)ccn12` [GSK2297099], for which the “%Inh” value is 17%. Still for that read-out and setting: the value for `COC(=O)c1c(-c2ccccc2)c2cc(Br)ccc2c(=O)n1Cc1ccc(NC(=O)CCC(=O)O)cc1` was 12%; that for `COc1cc2ncn(-c3cc(OCc4ccncc4)c(C(N)=O)s3)c2cc1OC` [GSK336313] was 24%.

As for `CCn1c(-c2nonc2N)nc2ccccc21` [SB-693162/GW549034], the “%Inh” value is listed as 17%. As for `CCC(=O)c1c(-c2ccccc2)c2cc(Cl)ccc2c(=O)n1Cc1cc(S(C)(=O)=O)n(CC(N)=O)n1`, the “%Inh” value was determined as 3%. Consider `O=C(Nc1n[nH]c2nc(-c3ccccc3)c(Cl)cc12)C1CC1` [SB-734909], for which the “%Inh” value is listed as 0%. Regarding `COc1cccc(-n2cnc3c(N)ncnc32)c1` [SKF-97416], the “%Inh” value was found to be 16%. Same read-out and setting: the value for `CCS(=O)(=O)c1ccc(OC)c(Nc2ncc(-c3ccc(F)cc3)o2)c1.Cl` [GW591947] was 0%. In the case of `COc1cc(OC)cc(-c2cc3cnc(N)nc3nc2NC(=O)NC(C)(C)C)c1`, the “%Inh” value turned out to be 0%. The same measure, in the same setting: the value for `COc1cc2nccc(Nc3ccc(OCc4ccc(NC(C)=O)cc4)cc3)c2cc1OC.Cl` [GW440135] was 5%. Consider `O=C(Nc1n[nH]c2cc(-c3ccccc3F)ccc12)C1CC1` [SB-733371], for which the “%Inh” value is recorded as 0%.

Regarding `CN1C(=O)C(Nc2cc(Cl)c(O)c(Cl)c2)=C(c2ccc(Cl)cc2)C1=O` [SB-404321], the “%Inh” value was 0%. On to `C[C@@H]1CC[C@H](C(=O)NC2CCCCC2)CN1c1cc(-c2ccc3c(N)n[nH]c3c2)nc(N)n1` [GSK2291363], for which the “%Inh” value is on record as 35%.

The next assay concerns CAMK2A. Conditions: concentration: 1 μM, replicates: in singlicate; n = 1.
Consider `COc1cc2ncn(-c3cc(OCc4ccncc4Br)c(C(N)=O)s3)c2cc1OC` [GW854278], for which the “%Inh” value is recorded as 37%. For the compound `Cc1cc(Nc2nc(-c3cccc(C)n3)nc3ccccc23)ccn1` [GW872411], the “%Inh” value came to 0%. Same read-out and setting: the value for `Cc1nnc(-c2ccc(C)c(-c3ccc(C(=O)O)cc3)c2)o1` [GW608005] was 0%; that for `COc1cc(Nc2ccnc3ccc(C(F)(F)F)cc23)cc(OC)c1OC` [GW577382] was 0%. The same measure, in the same setting: the value for `FC(F)(F)c1ccc(-c2ncn(CCCN3CCOCC3)c2-c2ccncc2)cc1` [SB-217780] was 0%. Regarding `Cl.c1ccc(Cn2cnc3cc(Nc4ncnc5ccccc45)ccc32)cc1` [GW272142], the “%Inh” value is 0%. As for `Cc1ccc(-c2ccc3c(ccc4sc5c(c43)NC[C@@H](C)N=C5N(C)C)n2)cn1`, the “%Inh” value is listed as 0%.

Consider `Cl.NS(=O)(=O)c1cccc(Nc2cc(-c3ccc(F)cc3)n[nH]2)c1` [GW824645], for which the “%Inh” value was 0%. On the same count and under the same terms, the value for `CCc1ccc(-c2ccc3c(c2)-c2nn(C)cc2S(=O)(=O)N3C)cc1` was 9%; that for `O=C(Nc1ccc2c(c1)OCO2)NC1CCN(c2ccnc(NCc3ccc(F)cc3)n2)CC1` [GSK1379859] was 0%. Take `Cc1nc(N(C)[C@H]2CN(C(=O)CC#N)CC[C@H]2C)c2cc[nH]c2n1`: the “%Inh” value is listed as 0%. As for `CCCC(=O)Nc1n[nH]c2ncc(-c3cccc4ccccc34)cc12` [SB-642057], the “%Inh” value was 0%. On the same count and under the same terms, the result for `COC(=O)c1c(-c2ccccc2)c2cc(C)ccc2c(=O)n1Cc1ccccc1` reads 0%; that for `Cc1ccc(Oc2ccc(Nc3ncnc4cc[nH]c34)cc2C)cn1`, 0%; that for `COc1cc2ncn(-c3cc(OCCCc4ccccc4)c(C(N)=O)s3)c2cc1OC` [GSK205189], 0%. The same measure, in the same setting: the result for `O=C1NC(=O)C(c2ccccc2)=C1Nc1cccc(O)c1` [SB-390534] reads 17%; that for `CN1C(=O)C(Nc2ccccc2)=C(c2ccccc2)C1=O` [SB-300079], 0%; that for `COc1ccc(-n2cnc3c(N)ncnc32)cc1` [SKF-97236], 0%. `COc1ccc(Nc2nccc(N3CCC(NS(=O)(=O)c4ccc(NC(C)=O)cc4)C3)n2)cc1` (stereo not shown) [GSK1379729]: the “%Inh” value is given as 0%. For `Nc1ncnc2c1ncn2-c1cccc2ccccc12` [SKF-97184], the “%Inh” value came to 0%. Same read-out and setting: the value for `Nc1nc(-c2ccccc2F)c(-c2ccnc3ccccc23)s1` [GW560459] was 0%; that for `CCc1nc(-c2cccc(C)c2)c(-c2ccncc2)s1` was 0%; that for `CCS(=O)c1ccc(-c2coc3ccc(-c4nnc(C)o4)cc23)cc1` (stereo not shown) was 0%. Take `O=c1cc(N2CCOCC2)nc2n(Cc3ccc(F)c(Cl)c3)ccn12` [GSK2297099]: the “%Inh” value is given as 0%. Same read-out and setting: the value for `COC(=O)c1c(-c2ccccc2)c2cc(Br)ccc2c(=O)n1Cc1ccc(NC(=O)CCC(=O)O)cc1` was 0%. Same read-out and setting: the value for `COc1cc2ncn(-c3cc(OCc4ccncc4)c(C(N)=O)s3)c2cc1OC` [GSK336313] was 0%.

For the compound `CCn1c(-c2nonc2N)nc2ccccc21` [SB-693162/GW549034], the “%Inh” value came out at 5%. Still for that read-out and setting: the result for `CCC(=O)c1c(-c2ccccc2)c2cc(Cl)ccc2c(=O)n1Cc1cc(S(C)(=O)=O)n(CC(N)=O)n1` reads 0%; that for `O=C(Nc1n[nH]c2nc(-c3ccccc3)c(Cl)cc12)C1CC1` [SB-734909], 0%; that for `COc1cccc(-n2cnc3c(N)ncnc32)c1` [SKF-97416], 0%. In the case of `CCS(=O)(=O)c1ccc(OC)c(Nc2ncc(-c3ccc(F)cc3)o2)c1.Cl` [GW591947], the “%Inh” value is 0%. In the case of `COc1cc(OC)cc(-c2cc3cnc(N)nc3nc2NC(=O)NC(C)(C)C)c1`, the “%Inh” value was 0%. Same read-out and setting: the result for `COc1cc2nccc(Nc3ccc(OCc4ccc(NC(C)=O)cc4)cc3)c2cc1OC.Cl` [GW440135] reads 0%; that for `O=C(Nc1n[nH]c2cc(-c3ccccc3F)ccc12)C1CC1` [SB-733371], 2%; that for `CN1C(=O)C(Nc2cc(Cl)c(O)c(Cl)c2)=C(c2ccc(Cl)cc2)C1=O` [SB-404321], 0%. The same measure, in the same setting: the result for `C[C@@H]1CC[C@H](C(=O)NC2CCCCC2)CN1c1cc(-c2ccc3c(N)n[nH]c3c2)nc(N)n1` [GSK2291363] reads 4%.
